FGF22 binding = binders of human FGF22 protein, primary screen, FGF22 synaptogenesis inhibitor project, biophysical, thermal shift, single point. Fibroblast growth factor 22 (Homo sapiens), Q9HCT0. recombinant FGF22 thermal shift, SYPRO orange fluorescence; percent of sucrose octasulfate shift, DMSO zero. activity (Tm shift, normalised), % at 9.99 µM. 340,000 compounds, 1.5% hits. AID 651658, 2012;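 active = mean Tm shift, scaled 0 neutral to 100 positive control, at about 1.3% or above, every replicate too, limit read from the data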
Target sequence (Q9HCT0 whole entry, looked up): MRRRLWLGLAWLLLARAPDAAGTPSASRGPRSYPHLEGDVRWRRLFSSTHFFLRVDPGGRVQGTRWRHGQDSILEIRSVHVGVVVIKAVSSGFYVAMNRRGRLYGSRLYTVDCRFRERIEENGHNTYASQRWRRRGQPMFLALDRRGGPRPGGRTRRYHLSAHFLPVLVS
SIRT5 inh = SIRT5 desuccinylase inhibitors, primary screen, biochemical, fluorescence imaging, single point, set 5; NAD-dependent protein deacylase sirtuin-5, mitochondrial (Homo sapiens), Q9NXA8; Purified SirT5, succinyl-peptide AMC, trypsin-coupled fluorescence; inhibition, % at 15 µM; 330,000 compounds, 1.1% hits; AID 652115, 2013; in the data active = inhibition above about 15%
Target sequence (Q9NXA8 whole entry, looked up): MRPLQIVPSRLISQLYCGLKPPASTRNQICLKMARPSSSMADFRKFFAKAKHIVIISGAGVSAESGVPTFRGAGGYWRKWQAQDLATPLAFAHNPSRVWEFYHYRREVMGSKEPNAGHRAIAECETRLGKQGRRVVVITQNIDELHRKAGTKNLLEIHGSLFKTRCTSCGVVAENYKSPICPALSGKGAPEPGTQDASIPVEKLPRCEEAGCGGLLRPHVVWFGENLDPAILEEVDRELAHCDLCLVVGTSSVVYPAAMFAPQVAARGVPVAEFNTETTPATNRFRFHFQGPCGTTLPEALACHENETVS
Casp6 inh = human caspase-6 inhibitors, primary screen, biochemical, VEID-R110 fluorescence, single point, set 2; P55212; purified caspase-6, Z-VEID-R110 cleavage fluorescence; inhibition, % at 12.5 µM; 350,000 compounds, 0.53% hits; AID 686996, 2013;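 active = mean inhibition across replicates at least about 35%, with every replicate also reaching that limit, limit read from the data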
ERAP1 HTS inh = human ERAP1 aminopeptidase inhibitors, primary screen, biochemical, single point, plate reader; recombinant ERAP1, Leu-AMC fluorescence, 60 min; 340,000 compounds, 0.15% hits; Endoplasmic reticulum aminopeptidase 1 (Homo sapiens), Q9NZ08; inhibition, % at 10.7 µM;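 active = mean replicate inhibition of at least 30%, or all replicates individually reaching that 30% level; inactive = mean below 30% and not every replicate reaching it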
Numbers stand for hits; . = inactive; / = no result shown. Rows were chosen to be rich in hits. Some 3.1% of all compounds tested hit in one or more screens of this group.

SMILES	FGF22 binding	SIRT5 inh	Casp6 inh	ERAP1 HTS inh
COc1cc(/C=C2\C(=N)N3N=C(S(C)(=O)=O)SC3=NC2=O)cc(OC)c1OCCOc1ccccc1C	.	.	41.6	.
S=C(N/N=C/c1ccc2ncccc2c1)Nc1ccccc1	.	.	.	.
COc1ccc(C(=O)COC(=O)C2CCCN2C(=O)C23CC4CC(CC(C4)C2)C3)cc1 (stereo not given)	43	.	.	.
CCOC(=O)C1CCCN(C(=O)c2cccc3ccccc23)C1 (stereo not given)	.	.	.	.
Cc1cccc(NC(=O)NC(C)C(c2ccccc2)N2CCN(C)CC2)c1 (stereo not given)	43	.	.	.
C[C@@H]1CN([C@H](C)CO)C(=O)c2cc(NC(=O)Cc3ccccc3)ccc2O[C@@H](C)CCCCO[C@H]1CN(C)C(=O)Nc1ccccc1	.	.	.	.
C[C@H](NC(=O)OCc1ccccc1)C(=O)NNC(=O)[C@H](Cc1ccccc1)NC(=O)OC(C)(C)C	.	.	.	.
O=C(NC1CCCC1)N1CCCCN2[C@H](C1)[C@H](c1ccc(/C=C/c3ccccc3)cc1)[C@@H]2CO	.	28	.	.
C[C@H](CO)N1C[C@H](C)[C@@H](CN(C)CC2CCCCC2)Oc2ccc(NS(=O)(=O)c3ccc(F)cc3)cc2CC1=O	.	16	.	.
O=C(c1ccc2c(c1)OCO2)N1C[C@H]2[C@@H](c3ccccc31)[C@@H](CO)N2CC1CCCC1	.	.	.	.
[N-]=[N+]=Nc1ccccc1C[C@@]1(C(=O)NCCN2CCOCC2)N=C(c2ccc(OCCCO)cc2)O[C@@H]1c1ccccc1N=[N+]=[N-]	.	.	.	.
NS(=O)(=O)c1ccc(NC(=O)C2Cc3ccccc3CN2C(=O)c2ccco2)cc1 (stereo not given)	.	.	45	.
CN(C(=O)CSc1nc2ccccc2s1)c1c(N)n(Cc2ccccc2)c(=O)[nH]c1=O	43	.	.	.
C[C@@H]1CCCCO[C@@H](CN(C)C(=O)Nc2ccc(C(F)(F)F)cc2)[C@H](C)CN([C@@H](C)CO)C(=O)c2cc(NC(=O)Nc3ccc4c(c3)OCO4)ccc2O1	.	15	.	.
CC(C)C#Cc1ccc2c(c1)O[C@H](CN(C)S(=O)(=O)c1cn(C)cn1)[C@@H](C)CN([C@@H](C)CO)S2(=O)=O	.	.	.	.
CSc1nc(NCCN(C)C)c2sc3nc(-c4ccco4)c4c(c3c2n1)CCC4	.	.	.	/
COc1ccc2nc3ccccc3nc2c1NC(=O)c1ccccc1Cl	43	.	.	.
OCC1CCCN(Cc2cn(Cc3ccccc3)nc2-c2cc3ccccc3o2)C1 (stereo not given)	43.0	.	.	.
COCC(=O)Nc1ccc2c(c1)OC[C@@H](C)N(CC1CC1)C[C@H](C)[C@@H](OC)CN(C)C2=O	.	.	/	/
C[C@H](CO)N1C[C@H](C)[C@@H](CN(C)Cc2ccc(Cl)c(Cl)c2)Oc2ccc(NC(=O)Cc3cn(C)c4ccccc34)cc2C1=O	.	.	.	.
CO[C@H]1CN(C)C(=O)c2cc(NS(=O)(=O)c3ccccc3C)ccc2OC[C@@H](C)N(C)C[C@H]1C	.	.	.	.
O=C(OCc1ccccc1)N1CCCC2CC1c1ccccc12 (stereo not given)	.	.	54	.
CCCNC(=O)Nc1ccc2c(c1)C(=O)N(C)C[C@H](OC)[C@@H](C)CN(C(=O)C1CC1)[C@@H](C)CO2	.	.	.	.
CCOC(=O)c1c(NC(=O)CSC(=S)N(C)C)sc(C)c1C	.	.	.	.
O=C(Cn1nnc(-c2cccs2)n1)NCc1cccs1	43	.	.	.
SMILES	FGF22 binding	SIRT5 inh	Casp6 inh	ERAP1 HTS inh
CC=Cc1ccc2n(c1=O)C[C@H]1[C@H](CO)[C@@H](C(=O)N[C@@H](C)c3ccccc3)[C@@H]2N1Cc1cccnc1 (mixture of isomers)	/	.	/	/
O=C(N[C@H]1CC[C@@H](CCNS(=O)(=O)c2ccccc2)O[C@@H]1CO)c1cccnc1	.	.	.	.
NC(=O)c1cc(C(=O)c2ccccc2Cl)c[nH]1	43	.	.	.
COC(=O)c1ccc(N=CC2=C(O)CC(c3ccccc3)CC2=O)cc1 (stereo not given)	.	.	.	.
Cc1ccc2c(c1)C=CC(C#N)N2C(=O)c1ccccc1 (stereo not given)	.	.	.	.
CCCC1=[N+](CC(=O)c2ccc(Br)cc2)CCn2cccc21	.	.	.	.
NS(=O)(=O)c1ccc(NCc2cnc3ccccc3n2)cc1	42.9	/	.	.
CCOC(=O)C1CCc2c(ccc3ccccc23)N1CCC#N (stereo not given)	.	35	.	.
O=C(Nc1ccc2c(c1)[C@@H]1C[C@H](CC(=O)N3CCc4ccccc4C3)O[C@H](CO)[C@@H]1O2)c1cccnc1	.	.	.	.
COc1ccccc1-c1ccc([C@@H]2[C@@H](CO)N(C(=O)C3CC3)[C@H]2C#N)cc1	.	.	.	.
O=[N+]([O-])c1c(Nc2ccc(O)cc2)cc(N2CCOCC2)c2nonc12	44.0	.	.	.
COc1ccc(OCC(=O)Nc2ccccc2C(=O)N2CCOCC2)cc1	.	.	.	.
CCCNC(=O)N1CC2(CN(S(=O)(=O)c3ccc(OC)cc3)C2)c2c(n(C)c3cc(OC)ccc23)[C@H]1CO	.	16	.	.
CCCCNC(=O)N1CCN(C/C=C/c2ccccc2)CC1	.	.	.	.
CSc1nc(SCC(=O)O)c2sc3nc(-c4ccccc4)c4c(c3c2n1)CCC4	.	19	.	.
Cc1cc(N2CCN(C)CC2)nc2ccc(NC(=S)N3CCCCC3)cc12	.	.	.	.
CCN(C(=O)COC(=O)c1cnc(C)cn1)C1CCS(=O)(=O)C1 (stereo not given)	.	.	.	69
COc1ccc(NC(=O)Nc2ccc3c(c2)C(=O)N([C@@H](C)CO)C[C@@H](C)[C@@H](CN(C)C(=O)Nc2ccc(C(F)(F)F)cc2)O3)cc1	.	16.5	.	.
Cc1nn(-c2ccccc2)c2c1P(=O)(O)/C(=C1\N(C)c3ccccc3C1(C)C)C=N2	/	.	40	.
C[C@H](CO)N1C[C@H](C)[C@H](CN(C)C(=O)NC2CCCCC2)Oc2cc(/C=C/c3ccccc3)ccc2S1(=O)=O	.	24.9	.	.
O=C(NCCCN1CCOCC1)[C@H]1[C@H](CO)[C@H]2Cn3c(cccc3=O)[C@@H]1N2C(=O)C1CCCC1	/	.	.	.
CCc1nnc(NC(=O)c2cc(OC)c(OC)cc2[N+](=O)[O-])s1	.	.	.	.
COc1ccc(NC(=O)C2CCCN(c3cnccn3)C2)c(OC)c1 (stereo not given)	.	16	.	.
Cc1nn(-c2ccccc2)c(C)c1C(=O)OC(C)C(=O)Nc1ccc(C(N)=O)cc1 (stereo not given)	43.0	/	.	.
Cc1ccc(CN2CCN(Cc3cnc(C)s3)CC2CCO)o1 (stereo not given)	44.0	.	.	.
C[C@@H]1CN([C@@H](C)CO)C(=O)c2cc(NS(=O)(=O)c3cn(C)cn3)ccc2O[C@@H](C)CCCCO[C@@H]1CN(C)C(=O)Cc1ccccc1	.	.	.	.

Screening results: PubChem BioAssay, Broad Institute
